From PubChem BioAssay AID651965 (National Center for Advancing Translational Sciences (NCATS), 2013)
Among all 340,000 compounds or so, about 6,400 (1.9%) were called active. A call without a number means that no potency is given here. Roughly 4% stayed inconclusive and do not appear here. Calls come from the whole dose curve; as a rule, active = well fitted falling curve with a large enough effect; inconclusive = small, poorly fitted or top-dose-only effect; inactive = no such curve, though single readings can be large or run the other way. Many of the other results were omitted from the sample, so actives are more common in it than they were.

Target: ATP-dependent Clp protease proteolytic subunit (Bacillus subtilis (strain 168)) (UniProt P80244)
Assay: qHTS Assay for Activators of ClpP; note: the source files actives as falling curves though it sought activators and does not explain the sign; nearly all actives have a fitted effect of over 65% in size
Settings: purified B. subtilis ClpP, FRET peptide cleavage, 20 min; series mostly up to 57.5 µM
Summary of the method: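 Purified B. subtilis ClpP, 10 microg/mL final in Tris/HCl pH8 with KCl, BSA, glycerol and Tween-20, cleaved an Abz/nitrotyrosine-quenched decapeptide. Fluorescence (ex 320, em 430) was read at 0 and 20 min at room temperature. Delta was normalized to 5.8 microM ADEP and DMSO/no-enzyme controls.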
Potency is the fitted concentration of half-maximal effect.

ATP-dependent Clp protease proteolytic subunit (Bacillus subtilis (strain 168)), sequence (P80244 whole entry, looked up): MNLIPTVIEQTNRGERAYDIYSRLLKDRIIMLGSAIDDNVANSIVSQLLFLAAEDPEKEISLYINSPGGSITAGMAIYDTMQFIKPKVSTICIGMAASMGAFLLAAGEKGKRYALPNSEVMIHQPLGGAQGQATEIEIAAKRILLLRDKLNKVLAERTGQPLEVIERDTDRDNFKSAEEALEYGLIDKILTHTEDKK

SMILES | Potency
CCCc1nc2sc3c(c2c(=O)n1NC(=O)CCCl)CCCC3 | inactive
CCOC(=O)[C@]12CCCC=C1N(CCC1=CCCCC1)C(=O)[C@H](CC(=O)N1CCOCC1)C2 | inactive
CC(C)OCCCNC(=O)c1cc(Sc2ccc(F)cc2)nc2ccccc12 | inactive
CC(=O)Nc1cccc(-c2cc3nc(NCc4cccnc4)n(C)c(=O)c3s2)c1 | inactive
O=C(OCc1ccccc1)N1CCC2CC1c1ccc(-c3ccc4c(c3)OCO4)cc12 (centres undefined) | inactive
CC1(C(=O)NCc2ccc(F)c(F)c2)Cc2c(-c3ccc4c(c3)OCO4)ccnc2O1 (centres undefined) | inactive
O=C(c1ccc(C(F)(F)F)cc1)N1CCC(=O)N([C@H](COCc2ccccc2)Cc2ccccc2)CC1 | inactive
O=C(C[n+]1ccncc1)c1ccc2c(c1)CCCC2 | inactive
Cc1ccc(NC(=S)N(CCN(C)C)Cc2cccs2)cc1C | inactive
CN1CN(C)c2ccc([N+](=O)[O-])c3cccc1c23 | 15.8 µM (active)
COCCn1c(=S)[nH]c2cc(C(=O)NCCc3ccc(OC)c(OC)c3)ccc2c1=O | inactive
CCCOc1ccc(F)cc1-c1cc(C(=O)Nc2ccc(F)c(Cl)c2)[nH]n1 | inactive
Cc1cccc(CSc2nc3ccncc3n2Cc2ccc(C(=O)O)cc2)c1 | inactive
COc1ccc(CCNC(=O)CSc2nc(-c3ccc(OC)c(OC)c3)ccc2C#N)cc1 | 17.8 µM (active)
O=C(COC(=O)CCCN1C(=O)c2cccc3cccc(c23)C1=O)NC1CCS(=O)(=O)C1 (centres undefined) | 31.6 µM (active)
Cc1cc(NC(=O)CSc2nc3ccccc3n2CC(C)C)no1 | inactive
CCCCCc1c(-c2ccc(OC)c(OC)c2)ncn1CCc1ccccc1OC | inactive
COC(=O)[C@]12CCCCC=C1N(Cc1ccco1)C(=O)[C@H](CC(=O)NCC1CCCCC1)C2 | inactive
COc1cccc(-c2cc3nc(NCc4ccccc4OC)n(C)c(=O)c3s2)c1 | inactive
CCc1ccc(-c2cc(C(=O)NCc3ccco3)c3ccccc3n2)s1 | 28.2 µM (active)
CCN(CC)c1ccc(/C=C/c2c(C)cnc3ccc(C)cc23)cc1 | inactive
CCCCc1nc2ccc(F)cc2cc1C | inactive

SMILES | Potency
COCCNc1nc(Nc2ccccc2Cl)c2sc(-c3ccccc3)cc2n1 | inactive
O=C(NCCCN1CCOCC1)c1cn(-c2ccccc2)nc1-c1ccc(F)cc1 | inactive
COc1ccc(-c2nc3cc(C)ccn3c2NC2CCCCC2)cc1SC1CCCCC1 | inactive
Cc1cc(C)n2c(NCc3ccccc3)c(CC(C)C)nc2n1 | inactive
CCOC(=O)CN1CCC(c2ccccc2)CC1 | inactive
Cc1ccccc1N1CCN(CCCOc2ccc3c(C)cc(=O)oc3c2)CC1 | 35.5 µM (active)
C=C1C(=O)OC2C1CCC(C)=CCCC1(C)OC21 (centres undefined) | inactive
O=C(Nc1ccn(Cc2ccccc2F)n1)c1ccc(COc2ccc(Cl)cc2Cl)o1 | inactive
CN(C)c1ccc(/C=N/NC(=O)c2ccc(Cn3cc(Br)cn3)o2)cc1 | inactive
C=CCn1c(SCc2ccc(C(=O)NCCO)cc2)nc2ccccc2c1=O | inactive
CCCNC(=O)C1(C)CCN(C(=O)c2ccccc2OC(F)(F)F)C1 (centres undefined) | inactive
COc1cc2c(cc1NC(=O)CN1CCN(S(=O)(=O)c3ccc(F)cc3)CC1)oc1ccccc12 | 11.2 µM (active)
Cc1nn(CC(=O)NCCc2ccccc2)c(=O)c2cc3occc3n12 | inactive
CC1(C(=O)NCC2CCOCC2)Cc2c(-c3cccc(C(N)=O)c3)ccnc2O1 (centres undefined) | inactive
Cc1ccc(O)c(CCc2ccccc2)n1 | 28.2 µM (active)
CCN1CCCC1Cn1cnc2c([nH]c3cc(OC)ccc32)c1=O (centres undefined) | inactive
COCCNC(=O)CSc1nc(-c2ccccc2)[nH]c1-c1ccc(C)cc1 | 31.6 µM (active)
COc1cccc(NC(=O)CSc2nnc(-c3cccnc3)o2)c1 | inactive
O=C(Nc1ccc2nc(SCC(=O)N3CCCc4ccccc43)sc2c1)c1ccc(F)cc1 | 28.2 µM (active)
CN(C)C(=O)c1cccc(-c2cnc3c(NC=O)cc(-c4ccc(C(=O)N5CCOCC5)cc4)cn23)c1 | inactive
COc1ccc(CCNC(=O)c2ccc3c(c2)sc2nc(-c4ccc(C)cc4)cn23)cc1OC | 3.16 µM (active)
CCC(=O)N(Cc1cc2ccccc2[nH]c1=O)c1ccc(OC)cc1 | inactive

SMILES | Potency
CCc1nc2c(OCc3cccc(OC)c3)cccn2c1N(C)C(=O)C(C)C | inactive
Cc1nc2ccc(NC(=O)C3CCCCC3)cc2s1 | inactive
O=C(COc1coc(CN2CCN(c3ccccc3)CC2)cc1=O)N1CCc2ccccc21 | 28.2 µM (active)
O=C(OCC(=O)N1CCN(C(=O)c2ccco2)CC1)c1cccc(O)c1 | inactive
CCOC(=O)[C@]12CCCC=C1N(CCC1=CCCCC1)C(=O)[C@H](CC(=O)NCCCOC)C2 | inactive
COC(=O)C1=CN(c2c(C)cc(C)cc2C)C(N)=C(C#N)C1c1cccc(F)c1 (centres undefined) | inactive
Cc1cccc(Cn2c(=O)n(CCC(=O)NCCc3ccc(Cl)cc3)c(=O)c3sccc32)c1 | inactive
COc1ccc(C(c2nnnn2C2CCCC2)N2CCN(C/C=C/c3ccccc3)CC2)cc1 (centres undefined) | inactive
Cc1ccc(CC2(C)C(=O)Nc3ccc(OC(F)(F)F)cc32)cc1 (centres undefined) | inactive
CCN(CC)C(=O)C1=C(C)N(Cc2ccc(OC)cc2)C(=O)C(CC(=O)NCc2ccco2)C1 (centres undefined) | inactive
Cc1cccc(C)c1-n1nnnc1C(CCc1ccccc1)N1CCN(C/C=C/c2ccccc2)CC1 (centres undefined) | inactive
Nc1nc2cc(Cl)ccc2n1N | inactive
CN(N)c1nc(N2CCCC2)nc(N2CCCC2)n1 | 31.6 µM (active)
C[C@@H]1CN([C@@H](C)CO)C(=O)CCCn2nncc2CO[C@H]1CN(C)C(=O)Nc1ccc(C(F)(F)F)cc1 | inactive
Cc1ccc(-c2ccnc3nc(Sc4ncc(C(F)(F)F)cc4Cl)nn23)cc1 | 7.08 µM (active)
S=c1[nH]c(=S)c2n[nH]nc2[nH]1 | inactive
Cc1cc(C)n2c(Nc3c(C)cccc3C)c(CCc3ccccc3)nc2n1 | inactive
CCCNC(=O)c1cc(C2CCCN(C(=O)c3ccc4c(c3)CCO4)C2)on1 (centres undefined) | inactive
O=C(Cn1c(=O)n(Cc2ccccc2)c(=O)c2sc3ccccc3c21)Nc1ccccc1F | 28.2 µM (active)
Cc1cccn2c(=O)c3cc(C(=O)N4COCC4(C)C)n(C)c3nc12 | 28.2 µM (active)
